Results on 62 compounds are retold here after PubChem BioAssay AID588397 (National Center for Advancing Translational Sciences (NCATS), 2011).

Several values for one entry are separate records, joined by “and”; a condition that tells them apart may be missing. Identical values can stand only once. In all, about 1,300 compounds went through this assay and about 1,000 (77%) were called active. Inconclusive results (about 7%) are left out. Calls follow the shape of the dose curve; as a rule, active = well fitted inhibition curve with a large enough effect; inconclusive = small, poorly fitted or top-dose-only effect; inactive = no such curve, though single readings can be large or run the other way. So high a share suggests a set chosen from earlier hits. The list shows a part of the results.
% is scaled to controls: 0 for no effect and ±100 for the full control effect; potency is read from the fitted curve at half-maximal effect.

The experiment in a line: qHTS of small molecules that selectively kill Giardia lamblia: Hit Validation.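 Also: viability measured as ATP content by luminescence so killing lowers signal; trophozoites exposed to compounds for 48 h anaerobically at 37 °C; nearly all actives have a fitted effect of over 65% in size.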 To be noted: Giardia lamblia trophozoite viability, dose-response; series mostly up to 38.3 µM; activity change, negative = killing: at the top concentration. In outline:
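Compounds were tested on trophozoites seeded at 100 cells/well and held 48 hrs at 37 deg C anaerobically. An ATP-based luminescent kit measured the remaining live cells.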
Background: qHTS replaces the single test concentration by a dilution series.
For `c1coc(-c2nc3cc4ccccc4cc3nc2-c2ccco2)c1`, the Potency was 3.65 µM (active).

As to `O=C(COc1cccnc1[N+](=O)[O-])NCc1ccco1`, the Potency is 6.5 µM (active).

Consider `COCc1nnc(NC(=O)c2ccc(Cl)cc2[N+](=O)[O-])s1`, for which the Potency was 2.59 µM (active).

For `NNC(=O)c1cccc(Cn2cc(Br)c([N+](=O)[O-])n2)c1`, the Potency was 1.16 µM (active).

As for `C=CCn1c(C)cc(C(=O)COC(=O)c2n[nH]c(=O)c3ccccc23)c1C`, the Potency was 4.6 µM (active).

Regarding `Cc1ccc(-n2c(C)cc(C(=O)COc3cccnc3[N+](=O)[O-])c2C)cc1`, the Potency was 0.516 µM (active).

`O=C1S/C(=C\c2ccc(O)c([N+](=O)[O-])c2)C(=O)N1Cc1cccc([N+](=O)[O-])c1`: the Potency was 0.818 µM (active).

Consider `COc1cccc2sc(N3CCN(C(=O)c4ccc([N+](=O)[O-])o4)CC3)nc12`, for which the Potency was 2.05 µM (active).

`O=[N+]([O-])c1ccc(/C=N/Nc2nc(-c3ccccc3)c3cc(Br)ccc3n2)o1`: the Potency was 0.918 µM (active).

With `Cc1nn(CCCC(=O)Nc2c(F)cc(F)cc2Br)c(C)c1[N+](=O)[O-]`, the “activity change, negative = killing” value was -0.27% (inactive).

On to `O=[N+]([O-])c1cccc2nc3ccccc3c(NCCCn3ccnc3[N+](=O)[O-])c12`, for which the Potency is 1.63 µM (active).

Regarding `COc1ccccc1NCCC(=O)OCC(=O)NC1CCCCCC1`, the “activity change, negative = killing” value is -3.6% (inactive).

`C=CCn1c(C)cc(C(=O)COc2ccc(C)nc2[N+](=O)[O-])c1C`: the Potency is 0.46 µM (active).

Consider `COc1nn(C(C)C(=O)N2N=C(C(F)F)CC2(O)C(F)F)cc1[N+](=O)[O-]` (configuration not stated), for which the Potency is 0.46 µM (active).

Turning to `CCCCCCSc1ccc([C@H]2N[C@@](Cc3ccccc3)(C(=O)OC)[C@H]3C(=O)N(C)C(=O)[C@@H]23)cc1`, the “activity change, negative = killing” value is -9.35% (inactive).

In the case of `c1ccc2cc3c(NCCN4CCOCC4)ccnc3cc2c1`, the Potency was 1.83 µM (active).

As for `O=C(Nc1ncc([N+](=O)[O-])s1)c1ccccc1Br`, the Potency is 0.206 µM (active).

As to `Cc1cc(C)cc(NC(=O)Cn2c(=O)oc3cc(S(=O)(=O)N4CCC(C)CC4)ccc32)c1`, the “activity change, negative = killing” value is -17.3% (inactive).

Turning to `O=C(/C=C/c1ccc([N+](=O)[O-])s1)N1CCN(c2ccccc2)CC1`, the Potency was 1.45 µM (active).

On to `COc1ccc(C(=O)c2c3ccccc3[n+]([O-])n2CCCN)cc1`, for which the Potency is 1.03 µM (active) and 3.26 µM (active).

For the compound `CCCCNC(=O)/C(=C\c1ccc([N+](=O)[O-])o1)NC(=O)c1ccccc1`, the Potency is 1.03 µM (active).

In the case of `O=C(NCCc1ccccc1)c1ccc(CS(=O)(=O)c2ccc(Cl)cc2)o1`, the “activity change, negative = killing” value was -35.5% (inactive).

As for `Cc1ccc(-c2cnc3cc(C)nn3c2)cc1`, the Potency was 5.79 µM (active).

As to `CCc1ccc(S(=O)(=O)Nc2ccc(-c3ccc4nnc(C)n4n3)cc2)s1`, the “activity change, negative = killing” value was -30% (inactive).

Take `CC1CCCCC1NC(=O)NC(=O)COC(=O)c1cncc(Br)c1` (configuration not stated): the “activity change, negative = killing” value is 11.2% (inactive).

Turning to `O=C(CCC(=O)Nc1ccc(Cl)cc1Cl)N/N=C/c1ccc([N+](=O)[O-])o1`, the Potency is 0.818 µM (active).

On to `Cc1cccc(N2CCN(Cc3ccc([N+](=O)[O-])o3)CC2)c1C`, for which the Potency is 0.729 µM (active).

On to `Cc1ccc(CCN=c2c([N+](=O)[O-])nn(-c3ccccc3)n2O)cc1`, for which the Potency was 7.29 µM (active).

Take `Cc1cnc([N+](=O)[O-])n1CCOC(=O)NC(=O)c1ccc(F)cc1`: the Potency was 1.16 µM (active).

`O=C(Nc1cccc2ccccc12)C12CC3CC(C1)CC(n1cnc([N+](=O)[O-])n1)(C3)C2`: the Potency was 3.65 µM (active).

In the case of `O=C(Nc1nccs1)c1cc([N+](=O)[O-])ccc1Cl`, the Potency is 2.59 µM (active).

On to `Nc1c(Cl)cc(C2=NCCn3c2c2ccc(C(F)(F)F)cc2[n+]3[O-])cc1Cl`, for which the Potency was 0.163 µM (active).

Regarding `Cc1cc(N2CCN(C)CC2)nc2ccc(NC(=S)N3CCN(c4ccc(Cl)cc4)CC3)cc12`, the Potency is 1.16 µM (active).

Regarding `Cn1nc(-c2ccc(F)cc2)nc2c(=O)n(C)c(=O)nc1-2`, the Potency is 0.103 µM (active).

Take `O=[N+]([O-])c1cncc([N+](=O)[O-])c1Nc1ccccc1Cl`: the Potency was 5.16 µM (active).

For the compound `CCOn1c(=O)c(-c2cccc([N+](=O)[O-])c2)[n+]([O-])c2ccccc21`, the Potency was 1.03 µM (active).

With `O=C(Nc1ccc(-c2cn3ccccc3n2)cc1)c1ccco1`, the Potency is 8.18 µM (active).

For the compound `Cc1ccc(CN=c2c([N+](=O)[O-])nn(-c3ccc4c(c3)OCCO4)n2O)cc1`, the Potency is 3.65 µM (active).

In the case of `O=C(Nc1cccc(S(=O)(=O)N2CCCCC2)c1)c1ccc([N+](=O)[O-])o1`, the Potency is 0.729 µM (active).

For the compound `COc1ccc(-n2nc([N+](=O)[O-])c(=NCCCN3CCCC3=O)n2O)cc1`, the Potency is 2.05 µM (active).

For the compound `C/C(=N\NC(=O)COc1ccc(C)cc1Br)c1cc([N+](=O)[O-])cs1`, the Potency is 1.63 µM (active).

For the compound `O=[N+]([O-])c1ccc(/C=C/c2ccnc3ccccc23)c([N+](=O)[O-])c1`, the Potency is 7.29 µM (active).

Turning to `O=C(Nc1ccc2oc(-c3cccnc3)nc2c1)c1ccc([N+](=O)[O-])o1`, the Potency is 0.918 µM (active).

As to `O=C(Nc1ccc2[nH]ncc2c1)c1ccccc1Cl`, the Potency was 5.79 µM (active).

With `O=[n+]1c2c(n([O-])c3cc(Cl)ccc31)CCCC2`, the Potency is 4.6 µM (active).

Take `N#C/C(=C(/O)c1ccc([N+](=O)[O-])s1)c1nc2ccccc2[nH]1`: the Potency was 2.31 µM (active).

With `COc1ccc(C2=NCCn3c2c2ccc(C(F)(F)F)cc2[n+]3[O-])cc1`, the Potency was 0.0729 µM (active).

With `CC(=O)N1CCc2c(sc(NC(=O)c3ccc([N+](=O)[O-])o3)c2C#N)C1`, the Potency was 1.16 µM (active).

Consider `O=[N+]([O-])c1ccc(N=NN(CCO)CCO)cc1`, for which the Potency was 3.26 µM (active).

In the case of `NC(=S)N/N=C1\c2ccccc2-c2c(C(=O)O)cccc21`, the “activity change, negative = killing” value is -2.7% (inactive).

As to `CN(C(=O)CSc1nc2ccccc2c(=O)n1-c1ccc(F)cc1)C1CCS(=O)(=O)C1` (configuration not stated), the “activity change, negative = killing” value is -14.3% (inactive).

For the compound `CC(=O)CSc1ccc(-c2nc3ccccc3[nH]2)cn1`, the Potency was 1.45 µM (active).

`COc1ccc(-n2nc([N+](=O)[O-])c(=NCCc3ccc(Cl)cc3)n2O)cc1`: the Potency is 1.45 µM (active).

Turning to `CCCCCC(=O)N/N=C/c1ccc([N+](=O)[O-])o1`, the Potency was 0.579 µM (active).

Turning to `Cc1ccc(-c2nc(-c3ccccc3)no2)c(Cl)c1`, the Potency is 1.63 µM (active).

`CCCCc1cc(=O)oc2c(C)c(OCC(=O)NCc3ccccn3)ccc12`: the “activity change, negative = killing” value was -36.2% (inactive).

Consider `Cc1ccccc1C(=O)N1CCN(c2ccc(NC(=O)c3ccc([N+](=O)[O-])o3)cc2)CC1`, for which the Potency is 0.818 µM (active).

On to `O=Nc1c2ccc[nH]c-2c2ccc([N+](=O)[O-])cc12`, for which the Potency is 1.03 µM (active).

Take `Cc1ncc([N+](=O)[O-])n1CCOC(=O)c1ccc(Cl)cc1Cl`: the Potency is 0.818 µM (active).

Regarding `Cn1ccsc1=NC(=O)c1ccc([N+](=O)[O-])o1`, the Potency is 0.206 µM (active).

Regarding `O=[n+]1c2c(n([O-])c3cc(Br)ccc31)CCC2`, the Potency is 2.31 µM (active).

`Cc1cc(C(=O)COC(=O)c2cccc(NS(C)(=O)=O)c2)c(C)n1CC1CCCO1` (configuration not stated): the Potency is 4.1 µM (active).
